# Screens: PubChem, National Center for Advancing Translational Sciences (NCATS)
# Rows were chosen to be rich in hits. Some 19% of all compounds tested hit in one or more screens of this group.
# HepG2 tox = kills HepG2 cells in TGF-b inhibitor counter-screen; AID 588856; HepG2 CAGA-GFP viability, ATP luminescence, 18 h; 410,000 compounds, 0.76% hits; Potency, µM (highest dose often 46.1 µM), without a hit: at the top dose activity change, negative = cytotoxicity, hits mostly cytotoxic; note: potency is the fitted concentration of half-maximal effect
#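 CellTiter-Glo luminescence gave cytotoxicity after 18 hours at 37 degrees C. The cells were HepG2 CAGA-GFP in 1% FBS DMEM, stimulated with 500 pg/mL TGF-beta after compound addition. %Activity was normalised to no-cell wells (complete cell-killing) and DMSO (no toxicity), and curves were fitted and classified.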
# S-ASM inh = blocks human secretory acid sphingomyelinase. placental ASM, HMU-PC fluorogenic substrate, 60 min. Potency, µM (titrated, usually from 57.5 µM), inactives show at the top dose activity change, negative = inhibition, actives largely listed as inhibitors. 340,000 compounds, 0.006% hits. AID 504937; note: potency is the fitted concentration of half-maximal effect
# Target sequence (P17405 47-631 limits assumed): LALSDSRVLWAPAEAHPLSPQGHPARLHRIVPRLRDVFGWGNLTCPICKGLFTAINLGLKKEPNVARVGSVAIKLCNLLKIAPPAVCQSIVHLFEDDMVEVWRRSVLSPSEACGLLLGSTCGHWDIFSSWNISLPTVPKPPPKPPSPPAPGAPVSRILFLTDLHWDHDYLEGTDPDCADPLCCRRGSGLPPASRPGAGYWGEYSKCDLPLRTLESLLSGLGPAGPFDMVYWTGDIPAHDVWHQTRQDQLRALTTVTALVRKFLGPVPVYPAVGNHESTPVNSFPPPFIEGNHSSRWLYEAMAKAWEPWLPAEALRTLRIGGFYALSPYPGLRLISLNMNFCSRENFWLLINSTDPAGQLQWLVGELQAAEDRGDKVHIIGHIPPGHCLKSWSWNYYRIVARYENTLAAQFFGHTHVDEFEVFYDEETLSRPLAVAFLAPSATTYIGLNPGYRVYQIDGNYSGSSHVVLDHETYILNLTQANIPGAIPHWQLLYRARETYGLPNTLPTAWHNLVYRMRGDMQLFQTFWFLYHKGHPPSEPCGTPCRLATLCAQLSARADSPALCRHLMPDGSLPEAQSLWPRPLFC
#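 Fluorescence read-out (Ex 386 nm, Em 447 nm) after stopping the reaction at pH 10. Enzyme: ASM from human placenta; substrate HMU-PC0, 9 uM final; 60 min, 37 °C. Compound preincubation 10 min, ambient temperature.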
# DT40 TDP1 no CPT = qHTS for Inhibitors of human tyrosyl-DNA phosphodiesterase 1 (TDP1): qHTS in cells in absence of CPT. DT40 Tdp1-/- hTDP1 cells, no CPT, ATP luminescence, 48 h. Potency, µM (top dose mostly 46.2 µM), for the others: top-dose activity change, negative = growth inhibition, usual class: inhibitors. 420,000 compounds, 15% hits; note: potency is the fitted concentration of half-maximal effect; % is set by controls: 0 for no effect and ±100 for the full control effect; nearly all actives have a fitted effect of over 55% in size
#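 Growth of hTDP1-complemented DT40 Tdp1-knockout cells is measured by ATP luminescence after at least 48 hr compound exposure at 37 °C, with DMSO substituting for the 20 nM CPT used in the parallel screen.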
# TDP1 cell CPT = DT40-hTDP1 cell growth loss with CPT. chicken DT40 Tdp1-/-;hTDP1 cells + 20 nM CPT, ATP luminescence, 48 h. Potency, µM (titrated, usually from 46.2 µM), for inactives: at the top dose activity change, negative = growth inhibition, usual class: inhibitors. 420,000 compounds, 12% hits. AID 686979; note: potency is the fitted concentration of half-maximal effect; % is set by controls: 0 for no effect and ±100 for the full control effect; nearly all actives have a fitted effect of over 55% in size
#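 Chicken DT40 Tdp1-/- cells stably complemented with human TDP1 were seeded at 400 cells/well in medium containing 20 nM camptothecin, exposed to pin-transferred compounds, and grown at 37 °C for at least 48 hr. Viability was read as ATP luminescence.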
# TGFb SMAD3 inh = inhibitors of TGF-b signaling; HepG2 CAGA-GFP TGF-b/SMAD3 reporter, GFP fluorescence, 18 h; TGF-beta stimulated, 500 pg/mL final; Potency, µM (highest dose often 46.1 µM), without a hit: at the top dose activity, negative = inhibition, actives largely listed as inhibitors; 410,000 compounds, 1.2% hits; AID 588855; note: potency is the fitted concentration of half-maximal effect; % is set by controls: 0 for no effect and ±100 for the full control effect; nearly all actives have a fitted effect of over 65% in size
#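 Inhibition was scored as loss of TGF-beta-induced (500 pg/mL final, 18 hours, 37 degrees C) GFP in HEPG2 cells carrying a CAGA-GFP reporter, in DMEM with 1% FBS. Well GFP was summed per cell; Activity was normalised to unstimulated and stimulated DMSO wells, then concentration-response fitting.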
# IL1B secr inh = inflammasome signaling inhibition, IL-1 beta readout | activity change, % at 57.5 µM | THP-1 LPS/ATP IL-1B secretion, AlphaLISA, 16 h; stronger effect = lower value | AID 743279 | 360,000 compounds, 4.7% hits; in the data active = activity change below about -50%; inconclusive = mostly about -30% to -49%; note: % is set by controls: 0 for no effect and ±100 for the full control effect
#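 Secreted IL-1B measured by AlphaLISA bead assay after 16 h compound exposure of THP-1 cells; compounds (final up to 57.5 uM) added 1 h before LPS (250 ng/mL) and ATP (1.25 mM) stimulation; lower signal means less secretion.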
# Active calls of the source: *; u = inconclusive; x = no result given; [ ] = remark or other dose. Unless noted, calls come from the whole dose curve; as a rule, active = well fitted curve in the direction sought with a large enough effect; inconclusive = small, poorly fitted or top-dose-only effect, or another doubt; inactive = no such curve, though single readings can be large; an effect the other way counts as inactive or inconclusive.
SMILES,HepG2 tox,S-ASM inh,DT40 TDP1 no CPT,TDP1 cell CPT,TGFb SMAD3 inh,IL1B secr inh
COc1ccc(CCNC(=O)Cc2ccc(NC3=NC4CS(=O)(=O)CC4S3)cc2)c(OC)c1 (stereo not drawn),5.7%,1.7%,-3.3%,5.3%,-0.5%,-12.8
C=CCOC(=O)/C(=C/c1cccc2ccccc12)NC(=O)c1ccccc1,-3.4%,-5.9%,23.1µM*,29.1µM*,-2.5%,-9.7
COc1cc2ccccc2cc1C(=O)Nc1ccc2oc(-c3ccccc3)nc2c1,1.0%,x,16.4µM*,16.4µM*,7.3%,x
CN(Cc1nc2ccccc2c(=O)[nH]1)C(=O)c1ccc(S(=O)(=O)N2CCCC2)cc1,-10.6%,0.9%,-2.8%,-5.0%,1.8%,6.2
CCc1cc(C(=O)Nc2cnn(Cc3ccccc3C)c2)no1,-4.1%,x,u,u,-6.6%,x
COc1cc(O)c(CC=C(C)C)c(O)c1C(=O)CCc1ccc(O)cc1,-92.8%,-18.1%,20.6µM*,20.6µM*,u,7.8
CC(=O)Nc1ccc(NC(=O)Nc2cccc(Cl)c2)cc1,2.4%,-1.4%,-8.1%,-27.3%,-1.9%,-2.5
CC(NC1CCCCC1)C(=O)NN=C(c1ccccc1)c1ccccc1 (stereo not drawn),-16.7%,-2.3%,u,u,5.4%,-63.3*
OC(c1cccc(Cl)c1)c1nc(-c2ccc(Cl)cc2)cs1 (stereo not drawn),12.6µM*,x,u,u,12.6µM*,-0.1
Cc1csc(-c2cc(C(=O)NCc3ccc(F)cc3)n[nH]2)c1,-13.5%,x,u,u,6.6%,-26.5
CCOC(=O)c1ccc(NC(=O)CCC(=O)N2Cc3ccccc3Oc3ncccc32)cc1,-25.6%,x,20.6µM*,16.4µM*,4.1%,x
C[C@@H]1CN([C@H](C)CO)C(=O)CCCn2cc(nn2)CO[C@H]1CN(C)C(=O)Cc1ccccc1,-87.5%,x,-14.3%,-24.8%,15.2%,-13.2
COCc1cc(Sc2ccc(Br)cc2)nc(-c2ccccc2)n1,-11.1%,-8.1%,u,-16.5%,0.0%,5.8
O=C(NCC1CCCCC1)c1[nH]c(C(F)(F)F)nc1-c1ccccc1,-33.1%,x,u,-8.7%,u,-0.4
CC(C)(C)C(=O)Nc1ccc(N2CCN(C(=O)c3cccs3)CC2)cc1,-12.6%,x,-23.4%,-7.4%,-1.4%,u
Cc1ccc(C(=O)Nc2cccc3cccnc23)cc1Cl,-2.1%,x,u,-25.6%,1.1%,x
CC(=O)Nc1nonc1-c1nnc(SCc2ccc(F)cc2Cl)n1C,1.5%,x,14.6µM*,u,-0.8%,x
Cc1ccc(CN=Cc2[nH]c3ccc(Br)c(Cl)c3c2O)cc1,17.8µM*,-13.6%,20.6µM*,u,-7.1%,0.0
Cc1nc(-c2ccc(NC(=O)C3CC3)cc2)cs1,-0.7%,-1.1%,18.4µM*,23.1µM*,1.1%,5.2
N#CC1=C(N)c2ccccc2CC12CCCCC2,-46.3%,-2.2%,u,u,u,-52.4*
Cc1cc(Cl)c(OCCN2C(=O)NC(C)(C)C2=O)c(Br)c1,-3.5%,0.3%,-23.1%,u,-4.9%,31.2
Cc1ccc(C)c(N2CCN(C(=O)c3ccc(NC4=NC5CS(=O)(=O)CC5S4)cc3)CC2)c1 (stereo not drawn),-10.6%,0.2%,-11.6%,u,2.6%,-15.3
COc1cc(CNCCSc2nnnn2C)ccc1OCc1ccccc1C,2.5%,x,u,16.4µM*,-9.6%,x
CCc1ccc(OC2=NS(=O)(=O)c3ccccc32)cc1,-14.1%,-4.0%,-3.5%,-1.8%,-26.0%,35.7
COC(=O)c1cnc(Nc2nc(C(N)Cc3ccc(Cl)cc3)cs2)nc1C(F)(F)F (stereo not drawn),-89.1%,x,23.1µM*,u,u,-21.4
